Read-out in test [1]: TIMP metallopeptidase inhibitor 1 (TIMP1), TIMP1 (gene 7076)
Put plainly: BSK_hDFCGF_TIMP1: BioMAP Diversity Plus: hDFCGF Assay for TIMP metallopeptidase inhibitor 1 (TIMP1) Biomarker Activity (AID 2283062). Conditions: primary human foreskin fibroblasts; actives raise or lower the signal. Put shortly: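 Bidirectional curve fitting against DMSO baseline yielded this endpoint, based on ELISA detection of TIMP-1 in primary human foreskin fibroblasts exposed to compound for 24 h.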

Read-out in test [2]: Monokine induced gamma interferon (MIG), CXCL9 (gene 4283)
In words: BSK_hDFCGF_MIG: BioMAP Diversity Plus: hDFCGF Assay for Monokine induced gamma interferon (MIG) Biomarker Activity (AID 2283063). Conditions: primary human foreskin fibroblasts; actives raise or lower the signal. Put shortly: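 Endpoint derived by bidirectional fitting relative to DMSO; MIG quantified via ELISA in primary human foreskin fibroblasts harvested 24 h after dosing.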

Read-out in test [3]: Matrix Metallopeptidase 1 (MMP1), MMP1 (gene 4312)
In words: BSK_hDFCGF_MMP1: BioMAP Diversity Plus: hDFCGF Assay for Matrix Metallopeptidase 1 (MMP1) Biomarker Activity (AID 2283064). Conditions: primary human foreskin fibroblasts; actives raise or lower the signal. Put shortly: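 Primary human foreskin fibroblasts in the hDFCGF system were dosed with test chemical, and MMP1 was measured by ELISA 24 h later. Values come from bidirectional curve fitting against the DMSO baseline.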

Read-out in test [4]: Vascular cell adhesion molecule 1 (VCAM1), VCAM1 (gene 7412)
Put plainly: BSK_hDFCGF_VCAM1: BioMAP Diversity Plus: hDFCGF Assay for Vascular cell adhesion molecule 1 (VCAM1) Biomarker Activity (AID 2283065).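 On AC50: VCAM-1 protein level quantified by ELISA after 24 h chemical exposure.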 Conditions: primary human foreskin fibroblasts; actives raise or lower the signal. Put shortly: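 Measured after 24 h chemical treatment of primary human skin fibroblasts, VCAM-1 was detected by ELISA and concentration-response analysed in both directions versus DMSO vehicle.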

Read-out in test [5]: Intercellular Adhesion Molecule 1 (ICAM1), ICAM1 (gene 3383)
In words: BSK_KF3CT_ICAM1: BioMAP Diversity Plus: KF3CT Assay for Intercellular Adhesion Molecule 1 (ICAM1) Biomarker Activity (AID 2283067). Conditions: primary human keratinocytes with fibroblasts; actives raise or lower the signal. Put shortly:
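Bidirectional curve fitting against a DMSO baseline was applied to ICAM-1 ELISA signal from primary human skin co-cultures harvested 24 h after treatment, with SRB staining of parallel wells for overt cytotoxicity.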

Read-out in test [6]: Interferon-gamma inducible Protein 10 (IP10), CXCL10 (gene 3627)
In words: BSK_KF3CT_IP10: BioMAP Diversity Plus: KF3CT Assay for Interferon-gamma inducible Protein 10 (IP10) Biomarker Activity (AID 2283068). As to conditions: primary human keratinocytes with fibroblasts; actives raise or lower the signal. Put shortly: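 ELISA read-out of IP-10 after 24 h chemical dosing of human skin primary co-culture (keratinocytes, foreskin fibroblasts). Gain or loss of signal relative to DMSO, bidirectional curve fit.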

The nature of test [7]: BSK_KF3CT_SRB: Viability Assessment in the BioMAP Diversity Plus: KF3CT Assay (AID 2283069).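 Further: total protein by sulforhodamine B staining as a cytotoxicity measure; read 24 h after compound addition.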 Conditions: primary human keratinocytes with fibroblasts. Put shortly: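 Human primary keratinocyte plus foreskin fibroblast co-culture exposed to chemicals for 24 h. Total protein measured by 0.1% sulforhodamine B staining after 10% TCA fixation, read at 560 nm; bidirectional fitting versus DMSO baseline.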

Read-out in test [8]: Interleukin-1 alpha (IL1a), IL1A (gene 3552)
In words: BSK_KF3CT_IL1a: BioMAP Diversity Plus: KF3CT Assay for Interleukin-1 alpha (IL1a) Biomarker Activity (AID 2283070). Conditions: primary human keratinocytes with fibroblasts; actives raise or lower the signal. Put shortly:
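Human keratinocyte plus foreskin fibroblast primary co-culture, sampled 24 h after chemical dosing. IL-1a measured by ELISA; responses fitted bidirectionally against DMSO baseline (negative control), so gain or loss of signal both count.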

Read-out in test [9]: TIMP metallopeptidase inhibitor 2 (TIMP2), TIMP2 (gene 7077)
In words: BSK_KF3CT_TIMP2: BioMAP Diversity Plus: KF3CT Assay for TIMP metallopeptidase inhibitor 2 (TIMP2) Biomarker Activity (AID 2283071). As to conditions: primary human keratinocytes with fibroblasts; actives raise or lower the signal. Put shortly: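 Cells: human keratinocytes co-cultured with foreskin fibroblasts. Treat with chemical, 24 h. Measure TIMP-2 by ELISA; fit curves bidirectionally vs DMSO baseline.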

Read-out in test [10]: Transforming growth factor beta 1 (TGFb1), TGFB1 (gene 7040)
Put plainly: BSK_KF3CT_TGFb1: BioMAP Diversity Plus: KF3CT Assay for Transforming growth factor beta 1 (TGFb1) Biomarker Activity (AID 2283072). As to conditions: primary human keratinocytes with fibroblasts; actives raise or lower the signal. Put shortly:
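Primary human skin cells (keratinocytes, foreskin fibroblasts) were co-cultured, exposed to test chemical and sampled at 24 h. TGF-b1 levels were measured by ELISA and fitted bidirectionally relative to DMSO.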

Read-out in test [11]: C-C motif chemokine 2 (Homo sapiens) (UniProt P13500)
Put plainly: BSK_KF3CT_MCP1: BioMAP Diversity Plus: KF3CT Assay for Monocyte Chemoattractant Protein 1 (MCP1/CCL2) Biomarker Activity (AID 2283073). Conditions: primary human keratinocytes with fibroblasts; actives raise or lower the signal. Put shortly: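 Biomarker MCP-1 is measured by ELISA in primary human keratinocytes co-cultured with foreskin fibroblasts, 24 h after chemical treatment; DMSO serves as the negative control and activity baseline.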

Read-out in test [12]: Matrix Metallopeptidase 9 (MMP9), MMP9 (gene 4318)
Put plainly: BSK_KF3CT_MMP9: BioMAP Diversity Plus: KF3CT Assay for Matrix Metallopeptidase 9 (MMP9) Biomarker Activity (AID 2283074).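 On AC50: MMP9 protein level quantified by ELISA in the co-culture.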 Conditions: primary human keratinocytes with fibroblasts; actives raise or lower the signal. Put shortly:
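Keratinocyte plus foreskin fibroblast human primary skin co-culture was dosed with chemical and MMP-9 was quantified by ELISA 24 h later. Bidirectional curve fitting used DMSO as negative control and activity baseline.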

Read-out in test [13]: urokinase plasminogen activator (uPA), PLAU (gene 5328)
Put plainly: BSK_KF3CT_uPA: BioMAP Diversity Plus: KF3CT Assay for urokinase plasminogen activator (uPA) Biomarker Activity (AID 2283075). Conditions: primary human keratinocytes with fibroblasts; actives raise or lower the signal. Put shortly:
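Human keratinocyte plus foreskin fibroblast primary co-culture exposed to chemical for 24 h. uPA levels were quantified by ELISA, and activity was fitted bidirectionally against a DMSO negative-control baseline.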

Read-out in test [14]: CD40, CD40 (gene 958)
Put plainly: BSK_LPS_CD40: BioMAP Diversity Plus: LPS Assay for CD40 Biomarker Activity (AID 2283076). Conditions: primary human HUVEC with PBMC; actives raise or lower the signal. Put shortly: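 Using a multiplexed primary human co-culture (umbilical vein endothelium plus PBMC), CD40 was read by ELISA 24 h after dosing, with cytotoxicity tracked by sulforhodamine B staining of parallel cultures and activity fitted bidirectionally versus DMSO.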

Read-out in test [15]: E-selectin (Homo sapiens) (UniProt P16581)
In words: BSK_LPS_Eselectin: BioMAP Diversity Plus: LPS Assay for Eselectin Biomarker Activity (AID 2283077). Conditions: primary human HUVEC with PBMC; actives raise or lower the signal. Put shortly:
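Dose chemical onto LPS-driven HUVEC/PBMC co-culture; after 24 h, run ELISA for E-selectin; fit up- and down-going responses relative to DMSO control.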

Read-out in test [16]: Interleukin-8 (IL8), CXCL8 (gene 3576)
In words: BSK_LPS_IL8: BioMAP Diversity Plus: LPS Assay for Interleukin-8 (IL8) Biomarker Activity (AID 2283078). Conditions: primary human HUVEC with PBMC; actives raise or lower the signal. Put shortly:
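In this LPS system, chemical-treated human umbilical vein endothelium/PBMC co-cultures were harvested at 24 h for IL-8 ELISA.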

The nature of test [17]: BSK_LPS_SRB: Viability Assessment in the BioMAP Diversity Plus: LPS Assay (AID 2283079).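 Further: total protein by sulforhodamine B absorbance as a cytotoxicity measure; measured one day after compound addition.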 Conditions: primary human HUVEC with PBMC. Put shortly: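 Cytotoxicity endpoint in human endothelial–PBMC co-culture: 24 h exposure, then SRB (0.1%) staining, 560 nm read.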
Read-out in test [18]: Interleukin-1 alpha (IL1a), IL1A (gene 3552)
Put plainly: BSK_LPS_IL1a: BioMAP Diversity Plus: LPS Assay for Interleukin-1 alpha (IL1a) Biomarker Activity (AID 2283080). Conditions: primary human HUVEC with PBMC; actives raise or lower the signal. Put shortly:
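Primary human HUVEC and PBMC co-culture stimulated with LPS is dosed and harvested at 24 h. Both increases and decreases in ELISA-measured IL-1a are scored relative to DMSO.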

Calls of active or inactive are those of the source. How the source made its calls: active means hit-call score of the fitted dose curve at least 0.9, where 1 is the maximum; inactive means score below 0.9.

A word on the AC50: it is the concentration at which the activity in the assay is half-maximal.

Chain of E-selectin (Homo sapiens) (P16581 whole entry, looked up): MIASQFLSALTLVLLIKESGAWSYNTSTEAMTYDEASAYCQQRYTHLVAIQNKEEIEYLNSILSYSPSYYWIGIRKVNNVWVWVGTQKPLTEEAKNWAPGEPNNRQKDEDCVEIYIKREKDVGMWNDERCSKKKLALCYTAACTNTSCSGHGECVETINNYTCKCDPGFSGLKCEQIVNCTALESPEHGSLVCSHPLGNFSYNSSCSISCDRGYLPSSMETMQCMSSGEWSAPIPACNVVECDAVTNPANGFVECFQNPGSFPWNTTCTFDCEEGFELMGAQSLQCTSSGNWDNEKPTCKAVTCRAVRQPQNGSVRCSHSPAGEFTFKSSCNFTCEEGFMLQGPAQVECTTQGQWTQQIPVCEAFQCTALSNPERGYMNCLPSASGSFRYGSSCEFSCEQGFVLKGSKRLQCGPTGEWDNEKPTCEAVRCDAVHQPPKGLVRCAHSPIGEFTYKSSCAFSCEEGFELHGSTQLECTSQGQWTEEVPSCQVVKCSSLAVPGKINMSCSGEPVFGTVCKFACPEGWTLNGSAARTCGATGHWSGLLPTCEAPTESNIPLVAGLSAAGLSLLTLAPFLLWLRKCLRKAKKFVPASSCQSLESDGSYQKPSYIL

Consider `Brc1ccc(Oc2ccccc2)cc1`, for which the outcome in test [1], in [2], in test [3], in test [4], in test [5] and in [6] was inactive. In addition, the result in test [7], in [8], in test [9], in test [10], in [11] and in [12] was inactive. Further, the outcome in [13], in [14], in test [15], in [16], in test [17] and in test [18] was inactive.
Regarding `CN(C)c1ccccc1`, the result in test [1], in [2], in test [3], in test [4], in [5] and in test [6] was inactive. Also, the outcome in test [7], in test [8], in test [9], in [10], in test [11] and in test [12] was inactive. In addition, the result in test [13], in test [14], in test [15], in test [16], in [17] and in test [18] was inactive.
Consider `COc1cc(C=O)cc2c1[C@H](COC(N)=O)[C@]1(OC(C)=O)ON2C[C@H]2[C@@H]1N2C(C)=O`, for which the AC50 in [1] is 1.48 µM (active); in [2], 1.25 µM (active); in test [3], 0.565 µM (active); in test [4], 1 µM (active); in test [5], 11.6 µM (active); in test [6], 13 µM (active). The AC50 in [7] is 3.36 µM (active); in test [8], 20 µM (active); in test [9] it was 2.26 µM (active); in test [10], 2.21 µM (active); in test [11], 1.1 µM (active); in test [12] it was 2.07 µM (active). In addition, the half-maximal activity concentration (AC50) in test [13] is 11.4 µM (active); in [14] it was 20 µM (active); in test [15] it was 10.6 µM (active); in [16] it was 13.3 µM (active); in test [17], 6.69 µM (active); in test [18], 19.7 µM (active).
Consider `CC(C)(C)OOC(=O)c1ccccc1`, for which the AC50 in test [1] was 11.9 µM (active); in test [2], 35.1 µM (active); in test [3], 20 µM (active); in test [4] it was 32.9 µM (active). In addition, the outcome in test [5], in test [6], in test [7], in [8], in test [9] and in [10] was inactive. Besides, the result in [11], in [12], in [13], in test [14], in test [15] and in test [16] was inactive. Besides, the outcome in test [17] and in test [18] was inactive.

These data come from PubChem BioAssay (EPA / NIEHS).
